From PubChem BioAssay AID686971 (National Center for Advancing Translational Sciences (NCATS), 2013)
Screen size: about 360,000 compounds; about 7,500 (2.1%) were called active. Inconclusive results (about 8%) are left out. Calls follow the shape of the dose curve; as a rule, active = well fitted cell-killing curve with a large enough effect; inconclusive = small, poorly fitted or top-dose-only effect, or effect the other way, or another doubt; inactive = no such curve, though single readings can be large or run the other way. The list comes from a sample in which actives are over-represented; it also holds similar structures and randomly drawn compounds. Where a call stands in place of a potency, no number is given.
Potency is read from the fitted curve at half-maximal effect.

Assay: qHTS for induction of synthetic lethality in tumor cells producing 2HG: qHTS for the HT-1080-IDH1KD cell line
Settings: HT-1080 IDH1 knockdown viability, ATP luminescence, 48 h; series mostly up to 46.1 µM
Method in brief: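 Knockdown cells (IDH1KD HT-1080) received compounds 2 h after plating at 750 cells/well and were kept 48 h at 37 °C in 5% FBS RPMI. A CellTiter-Glo luminescence read gave % activity for curve fitting.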
In the case of `CCOc1ncccc1C(=O)Nc1ccc2c(c1)OCCO2`, the Potency was “inactive”.
For `C=C1c2c(Cl)ccc(O)c2C(O)=C2C(=O)[C@]3(O)C(O)=C(C(N)=O)C(=O)[C@@H](N(C)C)[C@@H]3[C@@H](O)C12` (stereo partly drawn), the Potency was 18.4 µM (active).
In the case of `CCCOC(=O)c1[nH]c2c(c1C)C(=O)CC(c1cccs1)C2` (stereo not drawn), the Potency was 0.651 µM (active).
In the case of `Cc1[nH]c2ccccc2c1C(=O)CSCC(=O)O`, the Potency was “inactive”.
For `Cc1cccc(NC(=O)c2nnn(-c3cccc(C(F)(F)F)c3)c2N)c1`, the Potency was “inactive”.
In the case of `CCOC(=O)c1c(C)[nH]c2c1-c1ccccc1C(=O)C2=O`, the Potency was 2.91 µM (active).
In the case of `CCOC(=O)N1CCN(C(=O)C2CCN(S(=O)(=O)c3cc(Cl)ccc3OCC)CC2)CC1`, the Potency was “inactive”.
In the case of `CCC(C(=O)Nc1c(C)cccc1C)n1c(-c2cc(C)cs2)nc2ccccc21` (stereo not drawn), the Potency was “inactive”.
With `C[C@@H]1CN([C@@H](C)CO)C(=O)c2cc(NS(C)(=O)=O)ccc2O[C@@H](C)CCCCO[C@H]1CN(C)C(=O)Nc1ccc2c(c1)OCO2` the Potency was “inactive”.
With `COc1ccc2nc(-c3ccccn3)ccc2c1` the Potency was “inactive”.
In the case of `COc1ccc(NC(=O)c2cc(=O)[nH]c3ccccc23)cc1S(=O)(=O)N1CCOCC1`, the Potency was “inactive”.
For `Cc1cccc(C)c1NC(=O)C(c1cccc2ccccc12)n1c(=O)c(-c2ccco2)nc2ccccc21` (stereo not drawn), the Potency was “inactive”.
For `CC(C)(C)c1ccc(C(=O)NCC(=O)OCN2C(=O)c3ccccc3C2=O)cc1`, the Potency was “inactive”.
With `COc1ccc(C(=O)Nc2ccccc2C(=O)N/N=C/c2ccc(O)c(OC)c2)cc1` the Potency was 6.51 µM (active).
For `O=C(COC(=O)/C=C/c1ccc(Cl)cc1)NC1CCS(=O)(=O)C1` (stereo not drawn), the Potency was “inactive”.
With `Cc1cc(C)c2c(=O)n3c(nc2c1)C(CC(C)C)NC(=O)c1cc2ccccc2cc1-3` (stereo not drawn) the Potency was “inactive”.
With `O=C1c2cccc3c([N+](=O)[O-])ccc(c23)C(=O)N1CC1CCCO1` (stereo not drawn) the Potency was 18.4 µM (active).
For `CCNC(=O)C1(C)CCN(Cc2ccc(C(=O)OCC)o2)C1` (stereo not drawn), the Potency was “inactive”.
For `Cc1ccc(S(=O)(=O)NN=C2CC(C)(C)CC(=O)C2(C)C)cc1`, the Potency was “inactive”.
In the case of `COc1ccc(NC(=O)CSc2nnnn2-c2cccc(OC)c2)cc1`, the Potency was “inactive”.
For `CN(C)C(CNC(=O)c1cc(Br)c(Br)s1)c1ccco1` (stereo not drawn), the Potency was “inactive”.
For `CNc1cncc(-c2ccc(NS(C)(=O)=O)cc2)n1`, the Potency was 5.8 µM (active).
For `Oc1ccccc1N1CCN(C(=S)NCc2ccccc2)CC1`, the Potency was “inactive”.
For `Cc1cc(C)nc(Nc2n[nH]c(-c3ccccc3N)n2)n1`, the Potency was 32.6 µM (active).
For `Cc1ccc(CNC(=O)CCNC(=O)Cn2ccc3ccccc3c2=O)cc1`, the Potency was “inactive”.
With `O=[N+]([O-])c1ccccc1/C=C/CN1CCC(O)CC1` the Potency was “inactive”.
With `CC(=O)NC(Cc1c[nH]c2ccccc12)C(=O)O` (stereo not drawn) the Potency was “inactive”.
In the case of `CC1=C(C(=O)Nc2cccc(C(=O)NCC(C)c3ccccc3)c2)SCCO1` (stereo not drawn), the Potency was “inactive”.
For `Cc1ccccc1NC(=O)NCC1CCN(Cc2cccc(Cl)c2)CC1`, the Potency was “inactive”.
With `N#CCSc1nc(-c2ccccc2)nc2ccc(F)cc12` the Potency was “inactive”.
In the case of `O=C(Nc1ccc(OCCO)cc1)c1csc([C@H]2C[C@H](O)[C@@H](CO)O2)n1`, the Potency was “inactive”.
For `C=CCN(CC=C)S(=O)(=O)c1ccc(C(=O)Nc2nc3c(s2)CCc2ccccc2-3)cc1`, the Potency was 14.6 µM (active).
With `O=C(OCc1ccccc1)N1CCC2CC1c1ccc(-c3ccc4c(c3)OCO4)cc12` (stereo not drawn) the Potency was “inactive”.
In the case of `COc1cccc(-c2nnc(NC(=O)c3ccc(S(=O)(=O)N(CC(C)C)CC(C)C)cc3)o2)c1`, the Potency was 2.59 µM (active).
For `Cc1cc(C)n(-c2nc(C(F)(F)F)nc3ccccc23)n1`, the Potency was “inactive”.
In the case of `O=C(COc1ccc(S(=O)(=O)N2CCCC2)cc1[N+](=O)[O-])N1CCCCC1`, the Potency was “inactive”.
With `CCCCC(=O)NC(c1ccc(OC)c(OC)c1)c1ccc2cccnc2c1O` (stereo not drawn) the Potency was 2.91 µM (active).
With `CSCc1nnc(NC(=O)c2ccc(S(=O)(=O)N3CCCCC3C)cc2)o1` (stereo not drawn) the Potency was “inactive”.
With `O=C(c1cccc([N+](=O)[O-])c1)N1CCN(Cc2ccccc2)CC1` the Potency was “inactive”.
In the case of `O=C(OCc1cn([C@@H]2C[C@H](c3ccc(Cl)cc3)N(Cc3cccs3)C[C@H]2O)nn1)c1ccccc1`, the Potency was “inactive”.
For `Cc1ccc(NC(=O)c2cccs2)cc1S(=O)(=O)N(C)C`, the Potency was “inactive”.
For `O=C(Nc1nnc(C2CC2)s1)c1ccccn1`, the Potency was 5.01 µM (active).
In the case of `Cc1ccc(C)c(OCC(=O)NNC(=O)C2CCC2)c1`, the Potency was “inactive”.
With `CC(C)CCNC(=O)c1[nH]c(C(F)(F)F)nc1-c1ccccc1` the Potency was “inactive”.
In the case of `CS(=O)(=O)Nc1ccc(C(=O)N2CCCC2)cc1`, the Potency was “inactive”.
In the case of `COc1ccc(C2=NN(c3nc4ccccc4s3)C(=O)C2)cc1`, the Potency was “inactive”.
With `COCCCNC(=O)c1cccc2c(-c3ccc(O)c(OC)c3)coc12` the Potency was “inactive”.
In the case of `COc1ccc(CCNC(=S)N2CCN(S(=O)(=O)c3ccc(Cl)cc3)CC2)cc1`, the Potency was “inactive”.
In the case of `Nc1[nH]c(C(=O)c2ccccc2)c(-c2ccc(Br)cc2)c1C(=O)NC1CC1`, the Potency was “inactive”.
For `Cc1ccc(S(=O)(=O)N2CC3C(=O)C[C@@H](c4ccccc4Cl)N(S(=O)(=O)c4ccc(C)cc4)C3CC2c2ccccc2)cc1` (stereo partly drawn), the Potency was “inactive”.
With `Cc1ccccc1-c1ccc2c(c1)O[C@@H](CN(C)Cc1ccc(C(=O)O)cc1)[C@@H](C)CN([C@H](C)CO)S2(=O)=O` the Potency was “inactive”.
For `Cc1ccc(S(=O)(=O)N2CCN(CC(=O)N/N=C/c3cc([N+](=O)[O-])ccc3Cl)CC2)cc1`, the Potency was “inactive”.
In the case of `O=C(Nc1cccc2cccnc12)c1ccc2sc([C@H]3C[C@H](O)[C@@H](CO)O3)nc2c1`, the Potency was “inactive”.
For `O=C1CCCC2=C1C(c1ccccc1)n1c(s/c(=C/c3cccc(F)c3)c1=O)=N2` (stereo not drawn), the Potency was “inactive”.
For `COC(=O)c1ccc2nc(-c3cccc(Br)c3)c(Cc3ccccc3C(F)(F)F)n2c1`, the Potency was “inactive”.
With `Nc1nc(SCC(=O)NCCN2CCOCC2)nc2sc3c(c12)CCC3` the Potency was “inactive”.
With `O=[N+]([O-])c1cccc(C=NN=Cc2ccccc2O)c1` the Potency was “inactive”.
With `O=C(Nc1ccc(Cl)cc1)Nc1nnc(/C=C/c2ccccc2)s1` the Potency was “inactive”.
With `Cc1ccc(Cc2c(-c3ccc(C)cc3)nc3c4ccccc4ccn23)cc1` the Potency was “inactive”.
With `COc1cccc(-n2c(SCC(=O)NC3CCS(=O)(=O)C3)nc3ccccc3c2=O)c1` (stereo not drawn) the Potency was “inactive”.
For `CCN(CC(=O)Nc1ccc(NC(C)=O)cc1)C(=O)C1CC(=O)N(c2ccc3c(c2)OCCO3)C1` (stereo not drawn), the Potency was “inactive”.
For `Cc1ccccc1NC(=O)Cc1nc(COC(=O)C(C)(C)Oc2ccc(Cl)cc2)cs1`, the Potency was “inactive”.
With `O=C(Oc1ccc(-c2nc(-c3ccccn3)no2)cc1)c1ccccc1` the Potency was 2.31 µM (active).
